{"source": "PubChem BioAssay (NCATS)", "note": "Results filed as inconclusive are left out. A call without a number means that no potency is given here. Active and inactive are the calls of the source. Calls follow the shape of the dose curve; as a rule, active = well fitted cell-killing curve with a large enough effect; inconclusive = small, poorly fitted or top-dose-only effect; inactive = flat fitted curve, though single readings scatter. Potency is read from the fitted curve at half-maximal effect."}
{"experiment": "Cell Viability - LYMP2-009 (AID 968);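 also: cells exposed to compound for 24 h at 37 °C; nearly all actives have a fitted effect of over 55% in size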", "details": "LYMP2-009 lymphoblastoid cell viability; series mostly up to 92.2 µM"}
{"smiles": "CC(=O)Nc1ccc(C)cc1", "Potency": "inactive"}
{"smiles": "O=C1OC(=O)c2c(Br)c(Br)c(Br)c(Br)c21", "Potency": "inactive"}
{"smiles": "O=C(O)CNC(=O)c1ccc([N+](=O)[O-])cc1", "Potency": "inactive"}
{"smiles": "Cc1ccccc1C=O", "Potency": "inactive"}
{"smiles": "CNc1ccccc1", "Potency": "inactive"}
{"smiles": "Cc1cccc(C(=O)O)c1", "Potency": "inactive"}
{"smiles": "CC1CCC2CC1C2(C)C", "note": "(stereo not given)", "Potency": "inactive"}
{"smiles": "CC(C)C=O", "Potency": "inactive"}
{"smiles": "O=Cc1ccc(CO)o1", "Potency": "inactive"}
{"smiles": "O=[N+]([O-])c1ccccc1CCO", "Potency": "inactive"}
{"smiles": "O=Cc1c(Cl)cccc1Cl", "Potency": "inactive"}
{"smiles": "CCCCCCC=O", "Potency": "inactive"}
{"smiles": "CCCCC(CC)COCC1CO1", "note": "(stereo not given)", "Potency": "inactive"}
{"smiles": "CC(CCl)OC(C)CCl", "note": "(stereo not given)", "Potency": "inactive"}
{"smiles": "COc1ccc(N)c(C)c1", "Potency": "inactive"}
{"smiles": "CC=C(Cl)Cl", "Potency": "inactive"}
{"smiles": "O=[N+]([O-])c1c(Cl)cc(Cl)cc1Cl", "Potency": "inactive"}
{"smiles": "CCOC(C)(C)C", "Potency": "inactive"}
{"smiles": "CC(C)(O)CCC(C)(C)O", "Potency": "inactive"}
{"smiles": "O=Nc1ccc(NO)cc1", "Potency": "50.1 µM (active)"}
{"smiles": "COCCOC(=O)c1ccccc1C(=O)OCCOC", "Potency": "inactive"}
{"smiles": "C=C(C)C1CC=C(C)C(OC(C)=O)C1", "note": "(stereo not given)", "Potency": "inactive"}
{"smiles": "CSCCC=O", "Potency": "inactive"}
{"smiles": "Cc1nc2ccc(Cl)cc2[nH]1", "Potency": "inactive"}
{"smiles": "CC(O)COC(C)(C)C", "note": "(stereo not given)", "Potency": "inactive"}
{"smiles": "CC1=C(/C=C/C(C)=C/C=C/C(C)=C\\C=O)C(C)(C)CCC1", "Potency": "50.1 µM (active)"}
{"smiles": "[O-]/[N+](=N\\O)c1ccccc1", "Potency": "inactive"}
{"smiles": "Cc1ccc2oc(=O)ccc2c1", "Potency": "inactive"}
{"smiles": "CC(=O)c1ccccc1[N+](=O)[O-]", "Potency": "inactive"}
{"smiles": "Cc1ccc(C(C)(C)C)cc1", "Potency": "inactive"}
{"smiles": "O=[N+]([O-])c1ccc2nc[nH]c2c1", "Potency": "inactive"}
{"smiles": "O=C(O)c1ccc(Cl)c(Cl)c1", "Potency": "inactive"}
{"smiles": "Cc1cccc2ccccc12", "Potency": "inactive"}
{"smiles": "CC(C)N(C)C", "Potency": "inactive"}
{"smiles": "Clc1ccccn1", "Potency": "inactive"}
